# ± gives the standard deviation of the averaged measurements. In all, about 33,000 sequences were measured (“E-score (dimensionless, -0.5 to 0.5)”: median about -0.046, highest 2% from about 0.36 on). The sample as a whole holds a higher share of the highest values than the screen did.
# Test system: T1, SpTbr T-box DNA-binding domain (GST fusion)
# T1 sequence: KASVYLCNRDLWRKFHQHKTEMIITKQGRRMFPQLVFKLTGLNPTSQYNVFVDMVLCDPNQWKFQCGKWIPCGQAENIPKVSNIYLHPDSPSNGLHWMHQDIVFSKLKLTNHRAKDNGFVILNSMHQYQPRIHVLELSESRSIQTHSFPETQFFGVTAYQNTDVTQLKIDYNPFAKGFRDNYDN
# Test: PBM E-score of 8-mer (E-score (dimensionless, -0.5 to 0.5)); Tbr is Tbrain of the sea star Patiria miniata (Pm) or the sea urchin Strongylocentrotus purpuratus (Sp); higher = stronger binding preference
# Conditions: the construct has about 5 more residues each side
# Protocol: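 Universal protein-binding microarray (Agilent AMADID 016060, 60-bp probes with a 35-bp variable region) incubated with 200 nM GST-fused Strongylocentrotus purpuratus Tbr T-box DNA-binding domain (residues 362-554) in PBS pH 7.5. Scored for every ungapped 8-mer (given with its reverse complement) as E-score (range -0.5 to 0.5; >0.45 counts as bound) and Z-score of median probe intensity. Two replicate arrays (datasets 1 and 2).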
# 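Further: protein at 200 nM in PBS on universal double-stranded arrays.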
row,Sequence,PBM E-score of 8-mer
1,AGTGTTCC,0.0182 ± 0.013
2,CTTTTTCC,-0.132 ± 0.081
3,ATTCACAC,0.4807 ± 0.0029
4,GTTGTTGA,0.239 ± 0.044
5,AGTGGAGC,-0.0127 ± 0.11
6,CGAGGGGA,-0.0885 ± 0.018
7,CACACCAA,0.38 ± 0.017
8,AAATGTGC,0.151 ± 0.076
9,GCAATGCC,-0.174 ± 0.032
10,ACACGTCT,0.342 ± 0.0038
11,GAGGTGCC,0.379 ± 0.019
12,AGGCGCTA,0.41 ± 0.023
13,GTGTTAAC,0.4543 ± 0.0026
14,AGCGTGTC,0.152 ± 0.072
15,ATGTGTAA,0.342 ± 0.0099
16,TGACGTAA,-0.098 ± 0.019
17,AATGTTAA,-0.0502 ± 0.052
18,CATCACAC,0.451 ± 0.0075
19,CGTGTGAG,0.4011 ± 0.0033
20,AAGGTGAG,0.445 ± 0.014
21,ATCACACA,0.425 ± 0.017
22,CAGGCCTC,-0.159 ± 0.029
23,ACACCCTA,0.371 ± 0.01
24,ACGCACCA,0.0513 ± 0.0069
25,AAGGTGTG,0.4816 ± 0.0018

row,Sequence,PBM E-score of 8-mer
1,ACACGTCA,0.319 ± 0.017
2,ACACCACA,0.364 ± 0.017
3,ACACATCA,0.339 ± 0.0072
4,CACACCCG,0.448 ± 0.016
5,CCGTTCAC,0.367 ± 0.029
6,CGAACAGA,0.0582 ± 0.028
7,ATTTCGCA,0.335 ± 0.025
8,CCGTGTTA,0.158 ± 0.029
9,CGCTGTAC,-0.164 ± 0.046
10,AGTCTTGG,-0.101 ± 0.011
11,AACTCACA,0.2436 ± 0.00066
12,ATTTACCG,-0.131 ± 0.054
13,TCAATCGA,-0.0374 ± 0.037
14,AGCTGTCG,0.263 ± 0.013
15,CGGGTGTC,0.3608 ± 0.0021
16,ACTCAAGC,-0.127 ± 0.023
17,CATGAAAC,-0.146 ± 0.031
18,AATCCCAC,0.151 ± 0.013
19,CTGGTGAC,0.162 ± 0.074
20,ACGTGATG,0.0808 ± 0.05
21,AATAACAC,0.294 ± 0.062
22,CGAAGTAC,-0.169 ± 0.067
23,GCACCTTA,0.404 ± 0.026
24,TGCTCACA,0.3801 ± 0.0011
25,GCGCGCGC,0.0386 ± 0.035

row,Sequence,PBM E-score of 8-mer
1,CTTCACGA,0.167 ± 0.043
2,CACACTCG,0.426 ± 0.019
3,AAGCGATA,0.2613 ± 0.002
4,GCTCGCAC,0.4252 ± 0.0014
5,ACTGGACC,-0.203 ± 0.069
6,AAACATTC,-0.0068 ± 0.0056
7,AAACGTGT,0.368 ± 0.018
8,AGGCGTTG,0.355 ± 0.0053
9,CCCACGTA,-0.0631 ± 0.1
10,AAGGCGTC,0.372 ± 0.035
11,CATTCACC,-0.0478 ± 0.011
12,GCCGACAC,0.397 ± 0.0048
13,AAGGGTAT,-0.121 ± 0.02
14,AGTTACTG,-0.0684 ± 0.048
15,GAGCCCCA,-0.124 ± 0.065
16,ACCGAGGA,-0.0878 ± 0.039
17,ACTCACGG,0.061 ± 0.057
18,ACCGTCCG,-0.0723 ± 0.023
19,TACCTCCA,-0.0368 ± 0.093
20,CGGTGGGA,0.00775 ± 0.037
21,ATGACACC,0.4599 ± 0.0031
22,CTTCACGC,0.409 ± 0.01
23,CAGCGCGA,0.199 ± 0.0059
24,GCTGTCAC,0.326 ± 0.025
25,CTGAGAAC,0.0561 ± 0.038

row,Sequence,PBM E-score of 8-mer
1,ATTGTGGA,0.0374 ± 0.11
2,TAGTGACA,0.417 ± 0.011
3,GATTCACA,0.392 ± 0.0093
4,CGCGAACA,0.36 ± 0.019
5,CTTCTAAC,0.16 ± 0.038
6,CACTTCAG,0.269 ± 0.049
7,GAGTGCAA,0.0398 ± 0.012
8,CCTAACAG,0.0988 ± 0.11
9,AGGGCGTG,0.281 ± 0.01
10,CCACGCGA,0.172 ± 0.028
11,AGTGTGTC,0.234 ± 0.06
12,CTGTCACC,0.396 ± 0.0078
13,GAACAGTA,0.00048 ± 0.058
14,ACTGTTAT,0.152 ± 0.032
15,ACGTGGGC,-0.0975 ± 0.06
16,GAAGTGTC,0.42864 ± 0.00011
17,AAGGTGGA,-0.0733 ± 0.085
18,GAGCCTGC,-0.0257 ± 0.039
19,AAGTGCTG,0.246 ± 0.04
20,CACTGAGC,0.00197 ± 0.0073
21,CTGCGAAA,0.342 ± 0.036
22,CGGTCAGC,-0.186 ± 0.18
23,CTGAGGAC,0.0509 ± 0.03
24,AACTGTTA,0.284 ± 0.03
25,ACCACCTC,0.343 ± 0.046

row,Sequence,PBM E-score of 8-mer
1,ACACACGA,-0.00198 ± 0.078
2,CCACTTCG,0.193 ± 0.017
3,AGTACTGA,-0.0534 ± 0.012
4,AGTTAGCA,0.284 ± 0.045
5,CACACATG,0.383 ± 0.021
6,AATGTGTC,0.413 ± 0.012
7,CACCTAAG,0.383 ± 0.019
8,AGGTGAGA,0.4826 ± 0.0046
9,CAGTGTCA,0.3068 ± 0.002
10,GCGACACA,0.31 ± 0.0039
11,ATCGCACC,0.47 ± 0.006
12,AGGGTGTC,0.401 ± 0.015
13,AGTGTCAA,0.453 ± 0.0054
14,AACCTCAG,-0.244 ± 0.045
15,GACGTGAC,0.235 ± 0.032
16,AAACCGCG,0.0876 ± 0.057
17,GGACACAC,0.0866 ± 0.0081
18,AGTAGCGC,0.224 ± 0.014
19,AGATCTTC,0.0938 ± 0.043
20,ATGATAAC,0.092 ± 0.059
21,AATCTCAT,-0.0127 ± 0.017
22,AAGTGAAA,0.209 ± 0.069
23,GCGCGAAA,0.4374 ± 0.0039
24,AGCTGTCC,0.00624 ± 0.016
25,TAGGGGCA,-0.127 ± 0.04

row,Sequence,PBM E-score of 8-mer
1,AGGTGTCC,0.428 ± 0.0068
2,GTGACAAC,0.4467 ± 0.0025
3,GGGTGCTA,0.397 ± 0.0085
4,GGGTGCGA,0.4746 ± 0.00052
5,AAGTGCGG,0.273 ± 0.027
6,CAGATCAG,-0.0587 ± 0.00064
7,CAAGCTTC,-0.215 ± 0.013
8,AGGCCCGC,-0.15 ± 0.036
9,ATTCGCGG,0.275 ± 0.026
10,GCTCACAC,0.448 ± 0.0095
11,CCGCAAGG,-0.0599 ± 0.044
12,AGGTCAAT,-0.202 ± 0.093
13,AAGGAGAT,-0.0983 ± 0.019
14,CTTCGCAC,0.461 ± 0.015
15,AACCTCGA,-0.0446 ± 0.051
16,AGCCTATC,-0.168 ± 0.1
17,AGCCACAC,0.311 ± 0.049
18,AAACCTAG,0.0536 ± 0.035
19,ACGATCAC,0.119 ± 0.031
20,AATAGGTC,-0.154 ± 0.017
21,AAGTGTAT,0.0229 ± 0.032
22,ATGCATCA,0.0819 ± 0.023
23,CCGTTAGG,0.0143 ± 0.029
24,ACGCTACG,0.102 ± 0.023
25,ACTCACAC,0.469 ± 0.0082

row,Sequence,PBM E-score of 8-mer
1,CACCTCTA,0.416 ± 0.0043
2,CCCAACTA,-0.164 ± 0.083
3,CGCTAATA,0.135 ± 0.092
4,CGCACCGC,0.228 ± 0.031
5,ACGTGACA,0.3127 ± 0.0018
6,AACACACT,0.211 ± 0.022
7,AGGAGAGG,-0.247 ± 0.019
8,CCCACCTC,0.251 ± 0.043
9,AATGGCCT,-0.0378 ± 0.026
10,AAACTTGC,0.102 ± 0.0067
11,CTTCGCAA,0.341 ± 0.029
12,ACGAGTAT,-0.0491 ± 0.014
13,AGCCACAA,0.0237 ± 0.048
14,CCGCCTCG,-0.0478 ± 0.058
15,TGAGATAA,0.0687 ± 0.09
16,GAGGACAC,0.155 ± 0.015
17,CGGCGATA,0.094 ± 0.028
18,AGATTCCG,-0.0246 ± 0.022
19,GGGGCGCA,-0.227 ± 0.038
20,GAGTGCCA,0.20475 ± 0.00018
21,ATAGCACA,0.156 ± 0.06
22,AACACTCA,0.31 ± 0.0041
23,CCTCGCAG,0.128 ± 0.0015
24,CGTCACAC,0.43 ± 0.011
25,AATCAGTC,-0.0936 ± 0.015

row,Sequence,PBM E-score of 8-mer
1,CATTTTCA,0.0656 ± 0.088
2,CCCTGTCG,-0.00439 ± 0.04
3,CCTCCATC,-0.0262 ± 0.042
4,CCACTTTC,0.0779 ± 0.016
5,CCACCCTC,0.0803 ± 0.068
6,ACGAACCG,0.192 ± 0.063
7,TATATGCA,-0.113 ± 0.014
8,TATGTACA,-0.174 ± 0.083
9,CCGGTTCC,-0.27 ± 0.0077
10,ACGCCAAC,0.144 ± 0.021
11,AGGCGACA,0.37 ± 0.013
12,CGGTGACA,0.326 ± 0.026
13,AACAACGT,0.00981 ± 0.00099
14,ACACTCCG,0.367 ± 0.023
15,AAGGTTTG,-0.161 ± 0.046
16,CGTGCTAA,0.349 ± 0.0041
17,GTTGTCTA,-0.123 ± 0.027
18,GCGTGAGA,0.361 ± 0.03
19,GCTGTTAC,0.0324 ± 0.031
20,AACCATGG,-0.0415 ± 0.0021
21,ATGCGGGA,-0.193 ± 0.03
22,CATAACAC,0.405 ± 0.028
23,CGTGTTTA,0.123 ± 0.047
24,CTCGAGAC,-0.0685 ± 0.051
25,GATGTCAC,0.296 ± 0.023

row,Sequence,PBM E-score of 8-mer
1,AAAAAAGT,-0.074 ± 0.11
2,CAAGTGTG,0.453 ± 0.0056
3,GGAGCGCC,0.0178 ± 0.0015
4,CGGTGTAA,0.216 ± 0.014
5,AGACTCTC,-0.0738 ± 0.045
6,AGACTTAT,0.00662 ± 0.019
7,GAACGAGC,-0.187 ± 0.063
8,TAAGCGAA,-0.0797 ± 0.053
9,GATGAGGC,-0.112 ± 0.027
10,CAACTCTG,0.225 ± 0.013
11,AGGTGATG,0.3942 ± 0.0033
12,ACGCGTGC,0.149 ± 0.066
13,TAGTGTAA,0.216 ± 0.061
14,AAGTGAGG,0.2725 ± 0.0021
15,ACGGTGAG,0.0305 ± 0.02
16,ACTAGGTC,-0.14 ± 0.024
17,AGAATCGC,0.165 ± 0.045
18,ATCGCGCC,0.4021 ± 0.0011
19,CTCCGGCA,0.0686 ± 0.041

# Source: the supplement of paper PMC4166925
